# Shown are actives, neighbours in structure and some others; about 7.8% of the full set was active somewhere.
# sEH activator: activators of human soluble epoxide hydrolase; P34913; purified human sEH enzymatic activity, activator screen; activation, % at 2 µM; hit rate 0.04% among 91,000; in the data active = activation above about 37%
# Target sequence (P34913 whole entry, looked up): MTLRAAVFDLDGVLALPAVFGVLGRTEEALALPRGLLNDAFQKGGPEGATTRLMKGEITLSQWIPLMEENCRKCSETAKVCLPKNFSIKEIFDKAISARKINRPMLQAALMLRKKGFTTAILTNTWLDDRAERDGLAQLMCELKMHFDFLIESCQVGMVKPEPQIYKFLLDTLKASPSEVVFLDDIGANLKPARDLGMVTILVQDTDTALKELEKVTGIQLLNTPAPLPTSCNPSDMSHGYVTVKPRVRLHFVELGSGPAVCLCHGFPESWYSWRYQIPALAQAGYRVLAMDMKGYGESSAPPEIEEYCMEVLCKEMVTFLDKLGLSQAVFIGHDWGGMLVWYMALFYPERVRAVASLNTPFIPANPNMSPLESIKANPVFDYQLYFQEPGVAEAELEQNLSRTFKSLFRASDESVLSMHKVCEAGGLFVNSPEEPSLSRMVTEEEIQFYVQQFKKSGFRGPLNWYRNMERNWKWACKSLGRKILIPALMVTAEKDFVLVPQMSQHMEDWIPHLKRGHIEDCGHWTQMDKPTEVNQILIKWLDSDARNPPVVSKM
# PostGolgi yeast: growth inhibition of a yeast mutant, post-Golgi transport screen. inhibition, % at 10 µM. hit rate 0.9% among 98,000. post-Golgi transport phenotypic cell assay;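 also: yeast cells grown in 1536-well plates; yeast grown about 18 h at 30C before absorbance read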
# sEH inh: blocks human soluble epoxide hydrolase activity; recombinant human sEH enzymatic activity assay; inhibition, % at 2 µM; hit rate 0.34% among 91,000; P34913; in the data active = inhibition above about 80%
# Cav3 T inh: human Cav3.2 channel inhibition, primary screen. B-score at 10 µM. Cav3.2-expressing cells, Fluo-4 calcium fluorescence FDSS; stronger effect = lower value. hit rate 4% among 100,000;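 active = single-dose well whose peak fluorescence ratio is a statistical outlier from its plate by either plate-standardised score or position-corrected B-score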
# PostGolgi ctrl: growth of the yeast control strain, post-Golgi counter-screen; efflux-deficient yeast background strain, growth absorbance A615, 16 h; inhibition, % at 10 µM; hit rate 5% among 98,000
# * marks the source's active call; other numbers are inactive results; · = no result shown. Rule as the data show it, unless noted: active = inhibition above about 30%; inactive = the rest.
SMILES,sEH activator,PostGolgi yeast,sEH inh,Cav3 T inh,PostGolgi ctrl
O=C(Nc1ccccn1)c1ccc(COc2ccccc2Cl)o1,6.5,·,-3.1,-1.06,·
N#CC1=C(SCC(N)=O)NC2=C(C(=O)c3ccccc32)C1c1ccc(Cl)cc1 (stereo not given),-4.9,4.0,7.5,0.46,10.5
CCc1nnc(SCc2ccc([N+](=O)[O-])cc2)nc1CC,·,·,·,-0.0478,·
c1ccc(CN2CCN(c3nc(-c4ccccc4)nc(-n4ccnc4)n3)CC2)cc1,1.3,48.2*,-0.9,-0.0372,77.4*
C=CCOC(=O)C1=C[C@H](c2ccc(Br)cc2)C[C@H](OCc2ccc(CO)cc2)O1,·,·,·,-0.477,·
COc1cccc(CNC(=O)C2CCC(CNS(=O)(=O)c3cccc4nsnc34)CC2)c1 (stereo not given),-80.5,0.2,80.3*,0.464,14.5
c1ccc(-c2ccc(-c3cnc4n3CCCCC4)cc2)cc1,-4.4,80.8*,5.7,-0.657,5.2
ONC(=Nc1ccc(Cl)cc1)c1ccccc1,·,4.5,·,·,14.0
O=C(Oc1ccc(N(Cc2cccs2)C2=NS(=O)(=O)c3ccccc32)cc1)c1ccccc1F,5.4,-5.9,-6.8,-0.877,-5.0
COc1cc(CCNc2ccc3nnc(-c4ccccc4)n3n2)cc(OC)c1OC,·,·,·,1.1,·
COc1ccc(N2C(=O)CCC(C(=O)Nc3cccc(C)n3)C2c2ccc(OC)c(OC)c2)cc1 (stereo not given),·,4.4,·,-1.13,13.8
Cc1ccc(-c2nnn(CC(=O)N(CC(=O)NC3CCCCC3)c3cnc4ccccc4c3)n2)o1,-1.5,·,1.7,-4.37*,·
CCN1C(=O)c2ccccc2S(=O)c2ccc(C(=O)N3CCCCCC3)cc21 (stereo not given),-28.8,-9.0,29.3,·,4.2
Cc1nn(Cc2ccc(F)cc2)c(C)c1NC(=O)c1cc(-c2ccc3c(c2)OCO3)on1,·,-6.1,·,0.0455,17.0
CCC(=O)Nn1cnc2c(c1=O)C1(CCCCC1)Cc1ccccc1-2,-66.3,3.2,67.0,-1.23,30.9*
COc1cc(/C=c2\sc3n(c2=O)C(c2ccccc2)C(c2ccccc2)=NN=3)ccc1O (stereo not given),-9.5,1.1,7.0,-2.75,32.7*
COc1ccc(N2CCN(c3nc(NCCO)nc(N4CCOCC4)n3)CC2)cc1,5.5,-4.1,-1.8,1.14,31.1*
O=C(O)c1cccc(N2C(=O)CSC2c2c(F)cccc2Cl)c1 (stereo not given),-12.7,8.1,11.0,0.838,1.2
Nc1nc(SCC(=O)Nc2ccccc2Sc2ccc(Cl)cc2)n[nH]1,-1.6,10.8,3.4,-5.89*,7.0
O=c1c2ccccc2oc2cc(-c3ccc4[nH]ccc4c3)ccc12,·,·,·,0.0086,·
CCN(CC)c1ccc(NC(=O)OC)cc1,5.7,7.8,-3.3,0.106,-1.2
Cc1ccccc1Cn1c2ccccc2c2cnn(CC(=O)N3CCN(c4ccccc4)CC3)c(=O)c21,·,0.0,·,-3.62,42.3*
O=C(c1ccc(Cl)cc1Cl)N1CCC(c2nc3c(nnn3Cc3ccco3)c(=O)[nH]2)CC1,-2.7,30.2*,1.9,-0.881,-10.3
CCCCCC/C(=N\NS(C)(=O)=O)c1ccccc1,-10.0,-1.9,8.2,-4.88*,10.1
Cc1cccc(N2CCN(C(=O)c3ccc(NS(=O)(=O)c4c(C)noc4C)cc3)CC2)c1C,-7.9,5.3,7.9,-7.16*,14.3
SMILES,sEH activator,PostGolgi yeast,sEH inh,Cav3 T inh,PostGolgi ctrl
N#Cc1c(-c2ccco2)nc(SCc2ccc(F)cc2)[nH]c1=O,-10.5,-8.1,13.6,-4.54*,1.2
CCc1ccc2oc(-c3cc(N)cc(C)c3O)nc2c1,4.4,-3.9,-1.8,-0.489,21.6
O=C(Nc1cccnc1)c1ccc(COc2cc(Cl)ccc2Cl)o1,-8.8,12.7,11.9,-2.37,59.8*
COc1ccccc1NC(=O)N(Cc1ccccc1)c1ccccn1,12.0,18.8,-12.8,-3.12,44.8*
COc1ccc(-c2ccnc(SCC(=O)Nc3ccccn3)n2)cc1,6.7,·,-6.7,-2.1,·
CCN1CCN(CCCNC(=O)c2cc3cc4ccc(OC)cc4nc3o2)CC1,-5.5,12.5,5.2,0.989,35.4*
O=C(CCC1CCCC1)NC1CCCCC1,-42.6,-5.0,41.8,0.00261,-0.9
CSCc1cc(N2CCOCC2)nc(SCc2ccc(Cl)c(Cl)c2)n1,-11.7,6.6,9.5,-3.71,15.7
Cc1nn(Cc2ccc(Cl)c(Cl)c2)c(C)c1NC(=O)c1cc(-c2ccco2)on1,·,4.7,·,-5.75*,10.9
CN1CCN(c2ccc(Cl)cc2NC(=O)c2ccc(S(=O)(=O)N(C)C)cc2)CC1,7.4,-3.5,-6.5,-1.14,6.3
O=S1(=O)C=C(Oc2ccc3ccccc3c2)c2ccccc21,4.3,-7.2,-0.7,-0.295,34.0*
Cc1ccc(CCNC(=O)C2CC(c3cccc(F)c3)=NO2)cc1 (stereo not given),·,·,·,-0.284,·
COc1cc(OC)nc(NC(=O)CSc2nc3ccccc3[nH]2)n1,8.1,-1.1,-10.4,-0.0335,-1.6
CC(C)(C)c1ccc(-c2nnc3sc(-c4ccccn4)nn23)cc1,-9.4,-2.5,8.6,-1.06,34.5*
Cn1cccc1Cc1nnc(SCC(=O)Nc2ccc(F)cc2F)n1-c1ccc(F)cc1,-20.8,3.5,20.0,-4.52*,13.7
Cc1ccc(Cn2nc(C)c(NC(=O)c3cc(-c4ccc5c(c4)OCO5)on3)c2C)cc1,13.6,-2.1,-13.3,-5.3*,13.4
CCOC(=O)N1CCC(NC(=O)c2cn(-c3ccc(OC)cc3)c(=O)c3ccccc23)CC1,-9.4,-7.1,11.9,0.854,13.0
Cc1ccccc1Cn1ccc(NC(=O)c2cnn3c2NC(c2ccccc2)CC3C(F)(F)F)n1 (stereo not given),8.5,11.2,-9.9,-2.31,37.4*
COc1ccc(CN(Cc2cc3cc4c(cc3[nH]c2=O)OCO4)C(=O)NC2CCCCC2)cc1,-5.7,0.3,8.3,-6.73*,9.0
O=c1oc2ccccc2cc1-c1nc(-c2cccs2)cs1,3.0,6.7,-0.8,-2.96,7.2
O=C(CSc1ncnc2sc3c(c12)CCCC3)c1ccco1,-2.9,-0.2,1.8,·,45.8*
CCN1C2=C(C(=O)CCC2)C(c2ccc(O)cc2)C2=C1CCCC2=O,-0.8,-4.8,4.2,-0.143,0.6
Cc1ccc(C)c(S(=O)(=O)NCc2ccc(C(=O)NCc3ccco3)cc2)c1,-3.9,·,6.3,-2.27,·
Cc1noc(C)c1COC(=O)c1cc2c(C)nn(-c3ccc(F)cc3)c2s1,·,·,·,0.113,·
O=C(c1cnn2c1NC(c1ccco1)CC2C(F)(F)F)N1CCN(c2cccc(Cl)c2)CC1 (stereo not given),-3.2,1.4,8.1,-4.21*,65.3*
CCOC(=O)c1nnn(-c2nc(N3CCCC3)nc(N3CCCC3)n2)c1-c1ccccc1,-6.3,10.5,6.0,·,11.7
COc1ccc(C2CC(c3ccc(Cl)c(Cl)c3)Nc3nc(N)nn32)cc1 (stereo not given),16.6,1.3,-11.8,-0.502,36.3*
CCN(CC)C(=O)CSc1nc(-c2cccs2)cc(-c2cccs2)c1C#N,3.4,·,-0.9,-5.99*,·
